Compound activity: PubChem, several laboratories
Sampled rows, rich in hits. Any-hit rate of the full collection: about 5.4%.
SMARCA2 act = SMARCA2 (BRM) function activators, primary screen, cell-based, luminescence, high throughput; MG213 cells, MMTV-luciferase reporter, dexamethasone, overnight; activation, % at 9.1 µM; 370,000 tested, 1% active; in the data active means activation above about 7.8%;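 further: 0% = vehicle wells and 100% = reference activator wells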
MIN6 prolif = inducers of MIN6 beta-cell proliferation, primary screen, ATP luminescence, uHTS. MIN6 cells proliferation, ATPlite luminescence, 48 h; cells starved in 0.2% serum; 100% = growth in 10% serum. 330,000 tested, 0.29% active. proliferation, % at 10 µM;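 active means compounds whose signal lies at least 3.5 SD above the mean of all wells on their plate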;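 further: 0% = DMSO-treated cells in low-serum medium and 100% = 10% serum control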
JMJD2C inh = inhibitors of GASC-1 histone demethylase, primary screen, biochemical, fluorescence, DELFIA europium | 330,000 tested, 0.069% active | AID 2099, 2009 | GST-JMJD2C(1-420) H3K9me3 demethylation | Lysine-specific demethylase 4C (Homo sapiens), Q9H3R0 | inhibition, % at 2.35 µM;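 active means more than half of a compound's replicate wells show inhibition beyond 50%, single wells judged on their own value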;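 further: signal counts dimethyl H3K9 product captured on neutravidin plate; 0% = median of DMSO wells and 100% = 0.3 times that DMSO median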
Target sequence (Q9H3R0 1-420 limits assumed): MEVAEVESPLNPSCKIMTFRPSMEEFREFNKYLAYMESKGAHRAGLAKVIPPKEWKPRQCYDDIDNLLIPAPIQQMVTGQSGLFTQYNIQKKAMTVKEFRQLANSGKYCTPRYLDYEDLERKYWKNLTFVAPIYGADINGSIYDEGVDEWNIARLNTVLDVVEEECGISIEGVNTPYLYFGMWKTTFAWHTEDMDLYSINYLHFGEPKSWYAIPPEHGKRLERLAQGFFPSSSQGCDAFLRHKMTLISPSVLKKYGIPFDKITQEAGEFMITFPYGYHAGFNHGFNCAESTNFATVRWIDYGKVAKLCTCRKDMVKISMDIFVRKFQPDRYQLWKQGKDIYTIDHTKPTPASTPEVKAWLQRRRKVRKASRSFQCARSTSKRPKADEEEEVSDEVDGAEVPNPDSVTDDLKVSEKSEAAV
Granule exo inh = LAMP-1 surface exposure blockers, TALL-104 cells – cell-based, flow cytometry, MLPCN library, primary screen | TALL-104 LAMP-1 surface exposure; cells stimulated with thapsigargin and PMA | inhibition, % at 10 µM | 360,000 tested, 0.66% active | AID 651702, 2012;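 active means inhibition above about 55%, limit read from the data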
ALR inh = inhibitors of human ALR sulfhydryl oxidase, primary screen, biochemical, H2O2 detection, HRP-luminol luminescence, single point. FAD-linked sulfhydryl oxidase ALR (Homo sapiens), P55789. purified ALR, DTT oxidation. inhibition, % (test concentration not listed). 290,000 tested, 3.8% active;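 active means mean replicate inhibition above about 79%, with every replicate also reaching it, limit read from the data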
M18AAP inhibitor = PfM18AAP inhibitors, malaria aminopeptidase, primary screen, biochemical, QFRET, recombinant enzyme. M18 aspartyl aminopeptidase (Plasmodium falciparum 3D7). H-Glu-NHMec fluorogenic cleavage. inhibition, % at 7.35 µM. 290,000 tested, 1.2% active. AID 1822, 2009;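 active means inhibition above the campaign mean inhibition over all tested compounds plus 3 SD, cut at about 28% in these data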;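 further: 0% = plate median of test compound wells and 100% = 2 mM ZnCl2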
The depositor's hits bear a star; / = no result shown.

SMILES | SMARCA2 act | MIN6 prolif | JMJD2C inh | Granule exo inh | ALR inh | M18AAP inhibitor
Cc1ccc(-c2nnc(Nc3ccc(OCC(N)=O)cc3)c3ccccc23)cc1S(N)(=O)=O | -3 | -1 | 8 | 1 | -92 | 0
COc1cc(/C=N/NC(=O)CNC(=O)c2ccncc2)ccc1O | -2 | -3 | 4 | 9 | 99* | 1
COc1ccc(C2c3[nH]c4ccccc4c3C[C@H]3C(=O)N(c4ccccc4C(=O)N4CCC(C(=O)O)CC4)C(=O)N23)cc1 (some centres not stated) | 3 | -3 | -3 | -1 | 10 | 2
COc1cccc(C(CC2=CCCCC2)NC(=O)C(F)(F)F)c1 (configuration not stated) | -2 | / | / | / | / | /
Cc1nnc(SCc2cnc(-c3ccccc3)o2)[nH]c1=O | -3 | -2 | -3 | -1 | 99* | -7
COc1cc(OC)c(-n2cc(-c3ccc(OC)c(OC)c3)[nH]c2=S)cc1Cl | 1 | -1 | 1 | -1 | -26 | 32*
COc1cc(/C=N/O)cc(Cl)c1OC | -1 | 0 | -3 | -7 | 2 | 3
Cc1ccccc1CSc1nc2[nH]ncc2c(=O)[nH]1 | -2 | 2 | -3 | 0 | 38 | 31*
CCOc1ccc(NC(=O)CN(C)C(=O)c2cc(S(=O)(=O)N3CCCCC3)ccc2Cl)cc1OCC | -3 | 3 | -3 | 3 | -3 | /
N#Cc1ccccc1S(=O)(=O)N1CCN(C(=O)Cc2coc3cc(O)ccc23)CC1 | -1 | -5 | 9 | -4 | 99* | /
CC(=O)C1=C(O)C(=O)N(c2ccc(Br)cn2)C1c1ccccc1[N+](=O)[O-] (configuration not stated) | 8 | 0 | -18 | 1 | -3 | 20
N#Cc1ccccc1CSc1nc2ccc(NC(=O)c3ccccc3C(=O)O)cc2s1 | 6 | 0 | 1 | -1 | 99* | 0
O=C(O)CN1C(=O)/C(=C\c2cn(-c3ccccc3)nc2-c2ccccc2)SC1=S | / | -2 | 115 | 2 | 26 | 26
CCCS(=O)(=O)N1CCCC(C(=O)NCCN(CC)c2ccccc2)C1 (configuration not stated) | -1 | 0 | 3 | 8 | 99* | 1
COc1ccc(CN(C)S(=O)(=O)c2nnc(NC(=O)c3cccc(OC)c3)s2)cc1 | -2 | -2 | 0 | 2 | 2 | 3
Cc1ccc(-c2nc(CS(=O)CC(=O)N3CCN(c4ccccc4)CC3)c(C)o2)cc1 (configuration not stated) | -7 | -5 | 17 | 28 | 98* | 0
Cc1ccc(-c2nnc(Nc3ccc(O)cc3)c3ccccc23)cc1S(=O)(=O)NCCO | -1 | 0 | 6 | 1 | 97* | -1
COc1cc(/C=N/NC(=O)CNC(=O)c2cccs2)ccc1O | -4 | -1 | -15 | 0 | / | -2
COc1ccc(-c2nnc(SCC(=O)N/N=C(\C)c3ccc(-c4ccccc4)cc3)n2-c2ccc(C)cc2)cc1 | -7 | / | / | / | / | /
N#C/C(C(N)=O)=c1/ccc2c(c1)N1C3=C(CCCC3)CC3CCCCC31N=2 (configuration not stated) | 3 | -4 | -7 | / | 65 | 1
CC(=O)Nc1ccc(OCC(O)CN2CCN(c3ccc(F)cc3)CC2)cc1 (configuration not stated) | -2 | -3 | 5 | 17 | 98* | 7
Oc1ccccc1-c1n[nH]c(=S)n1Cc1ccccc1 | -3 | -2 | 6 | 0 | 24 | 9
O=C(Cc1c[nH]c2ccccc12)Nc1ccc(Nc2cccnc2)c(-c2cccc(Cl)c2)c1 | -1 | / | / | / | / | /
COc1ccc(NC2CCCN(C(=O)c3ccc(C)c(N4CCNC4=O)c3)C2)cc1 (configuration not stated) | 0 | 2 | -13 | 1 | 98* | 4
CCC1C(C#N)=C(SCC(N)=O)NC2=C1C(=O)CC(C)(C)C2 (configuration not stated) | 2 | 5 | 10 | -10 | 97* | -4
CCN(CC)C(=O)c1ccc2c(c1)NC(=O)C(C)(C)O2 | -2 | / | / | / | / | /
CCOC(=O)c1ccc(NC(=O)CN2C(=O)CN(C(C)=O)C2=S)cc1 | 0 | -2 | -8 | 0 | 99* | -11
